The source of these data is PubChem BioAssay (NCATS).

Results filed as inconclusive are left out. A call without a number means that no potency is given here. Calls of active or inactive are those of the source. Calls come from the whole dose curve.
Potency is the fitted concentration of half-maximal effect.

The nature of the first test: Primary qHTS for inhibitors of SARS-S pseudo-typed particle cell entry (AID 1479145). Note: nearly all actives have a fitted effect of over 45% in size. The note with it: SARS-S pseudotyped particle cell entry, luciferase reporter; series mostly up to 57.1 µM. A general note: In qHTS, concentration-response curves come from the screen itself.
As for `COc1cc(C(C)=O)ccc1OCCCN1CCC(c2noc3cc(F)ccc23)CC1`, the Potency is 22.4 µM (active). Take `CNCC[C@@H](Oc1ccccc1C)c1ccccc1`: the Potency result was “inactive”. For the compound `CN1CCC[C@@H]1CCO[C@](C)(c1ccccc1)c1ccc(Cl)cc1`, the Potency was 10 µM (active). The same measure, in the same setting: the figure for `Nc1ccn([C@@H]2O[C@H](CO)[C@@H](O)C2(F)F)c(=O)n1` is 0.794 µM (active); for `COc1c(C)c2c(c(O)c1C/C=C(\C)CCC(=O)O)C(=O)OC2` it is “inactive”. As to `CN1CCN(CCCN2c3ccccc3Sc3ccc(Cl)cc32)CC1`, the Potency was 22.4 µM (active). `OCCN1CCN(CCCN2c3ccccc3Sc3ccc(Cl)cc32)CC1`: the Potency was 14.1 µM (active).

In the case of `Cc1ccc(-n2[nH]c(C)c(N=Nc3cccc(-c4cccc(C(=O)O)c4)c3O)c2=O)cc1C`, the Potency result is “inactive”. `COC(=O)C1=C(C)NC(C)=C(C(=O)OCC(C)C)C1c1ccccc1[N+](=O)[O-]` (configuration not stated): the Potency is 35.5 µM (active).

Turning to `O=C(O)c1ccc(-n2nc(-c3ccccc3O)nc2-c2ccccc2O)cc1`, the Potency entry is “inactive”.

Another test can be described thus: Primary qHTS for Huh7 cytotoxicity: counterscreen for inhibitors of MERS-S pseudotyped particle cell entry (AID 1479147). As to conditions: cell viability read-out; series mostly up to 57.1 µM.
Turning to `COc1cc2nc(N3CCN(C(=O)c4ccco4)CC3)nc(N)c2cc1OC`, the Potency result was “inactive”. Regarding `CC(C)C(=O)Nc1ccc([N+](=O)[O-])c(C(F)(F)F)c1`, the Potency entry is “inactive”.

For `NC12CC3CC(CC(C3)C1)C2`, the Potency entry was “inactive”. Turning to `CCC(C)(C)C(=O)O[C@H]1C[C@@H](C)C=C2C=C[C@H](C)[C@H](CC[C@@H]3C[C@@H](O)CC(=O)O3)[C@H]21`, the Potency result is “inactive”. `O=C1N=C(O)CN1/N=C/c1ccc(-c2ccc([N+](=O)[O-])cc2)o1`: the Potency result was “inactive”. Consider `CCN(CC)CCNC(=O)c1c(C)[nH]c(/C=C2\C(=O)Nc3ccc(F)cc32)c1C`, for which the Potency was 31.6 µM (active). Still for that read-out and setting: the entry for `CC(=O)O[C@@]12CO[C@@H]1C[C@H](O)[C@@]1(C)C(=O)[C@H](O)C3=C(C)[C@@H](OC(=O)[C@H](O)[C@@H](NC(=O)OC(C)(C)C)c4ccccc4)C[C@@](O)([C@@H](OC(=O)c4ccccc4)[C@H]21)C3(C)C` is “inactive”; for `Cc1nccn1CC1CCc2c(c3ccccc3n2C)C1=O` (configuration not stated) it is “inactive”. Consider `Cc1ccnc2c1NC(=O)c1cccnc1N2C1CC1`, for which the Potency entry was “inactive”.

Turning to `CCCC(=O)Nc1ccc(OCC(O)CNC(C)C)c(C(C)=O)c1` (configuration not stated), the Potency result was “inactive”. As to `CCCCc1ncc(/C=C(\Cc2cccs2)C(=O)O)n1Cc1ccc(C(=O)O)cc1`, the Potency result is “inactive”. With `CC(C)c1c(C(=O)Nc2ccccc2)c(-c2ccccc2)c(-c2ccc(F)cc2)n1CC[C@@H](O)C[C@@H](O)CC(=O)O`, the Potency result was “inactive”. Same read-out and setting: with `COc1cc(Nc2c(C#N)cnc3cc(OCCCN4CCN(C)CC4)c(OC)cc23)c(Cl)cc1Cl` the figure was 28.2 µM (active).

Turning to `NC(=O)N1c2ccccc2CC(=O)c2ccccc21`, the Potency entry was “inactive”. Take `OCCN1C[C@H](O)[C@@H](O)[C@H](O)[C@H]1CO`: the Potency result was “inactive”. Turning to `CC(C(=O)O)c1cccc(C(=O)c2ccccc2)c1` (configuration not stated), the Potency result is “inactive”. As to `NC1[C@H]2CN(c3nc4c(cc3F)c(=O)c(C(=O)O)cn4-c3ccc(F)cc3F)C[C@@H]12` (some centres not stated), the Potency entry was “inactive”. Regarding `Cc1ccc(C(=O)c2cc(O)c(O)c([N+](=O)[O-])c2)cc1`, the Potency result was “inactive”. Regarding `CCN(CCO)CCCC(C)Nc1ccnc2cc(Cl)ccc12` (configuration not stated), the outcome is “inactive [at 5.34 µM]”.

With `CNS(=O)(=O)CCc1ccc2[nH]cc(C3CCN(C)CC3)c2c1`, the Potency result is “inactive”. Turning to `O=C(c1ccccc1)c1ccc2n1CCC2C(=O)O` (configuration not stated), the Potency result is “inactive”. With `COc1ccc(-c2cc(=S)ss2)cc1`, the Potency result was “inactive”.

Turning to `C=C(c1ccc(C(=O)O)cc1)c1cc2c(cc1C)C(C)(C)CCC2(C)C`, the Potency entry was “inactive”. On to `Cc1[nH]cnc1CN1CCc2c(c3ccccc3n2C)C1=O`, for which the Potency entry was “inactive”. On to `CCC1C(=O)OCC1Cc1cncn1C` (configuration not stated), for which the Potency result is “inactive”. Turning to `CC(=O)CCCCn1c(=O)c2c(ncn2C)n(C)c1=O`, the Potency result is “inactive”. As to `N=C(N)c1ccc(OCCCCCOc2ccc(C(=N)N)cc2)cc1`, the Potency result was “inactive”.
